Experimental findings from PubChem BioAssay (EPA / NIEHS) are described below.

Assay [1] in a line: TOX21_p53_BLA_p2_viability: Viability Assessment in the Tox21 HCT-116 p53 Agonism Beta-lactamase Assay, Phase 2 (AID 2283591).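 Also: compound exposure lasted 16 h at 37 °C; actives lower the ATP signal meaning cytotoxicity.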 In outline: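 HCT-116 p53-bla cells (4000/well) rested 5 h at 37C, then received compounds in DMSO (217-fold dilution) for 16 h at 37C, 5% CO2. After the CCF4 read, CellTiter-Glo was added; ATP luminescence was read after 30 min at room temperature.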

For assay [2], the target named is Cellular tumor antigen p53 (Homo sapiens) (UniProt P04637). In words: TOX21_p53_BLA_p2_ratio: Tox21 HCT-116 p53 Agonism Beta-lactamase Assay, Ratio, Phase 2 (AID 2283592). In outline: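 Ratio endpoint: beta-lactamase cleavage of CCF4-AM, blue (460 nm) over green (530 nm). HCT116 reporter line; 16 h treatment, 37C; substrate 2 h RT.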
Chain of Cellular tumor antigen p53 (Homo sapiens) (P04637 whole entry, looked up): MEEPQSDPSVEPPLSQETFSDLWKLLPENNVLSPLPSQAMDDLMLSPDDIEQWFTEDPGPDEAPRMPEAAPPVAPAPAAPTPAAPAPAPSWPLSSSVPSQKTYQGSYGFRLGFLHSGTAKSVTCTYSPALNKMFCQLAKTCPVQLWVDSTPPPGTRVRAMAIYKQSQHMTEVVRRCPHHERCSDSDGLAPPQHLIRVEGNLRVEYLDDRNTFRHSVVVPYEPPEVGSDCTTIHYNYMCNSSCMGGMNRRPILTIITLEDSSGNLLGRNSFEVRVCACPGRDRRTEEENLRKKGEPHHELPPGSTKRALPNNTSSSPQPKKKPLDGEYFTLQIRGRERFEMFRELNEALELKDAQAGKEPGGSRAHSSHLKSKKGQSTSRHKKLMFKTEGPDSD
A short description of assay [3]: TOX21_p53_BLA_p3_viability: Viability Assessment in the Tox21 HCT-116 p53 Agonism Beta-lactamase Assay, Phase 3 (AID 2283593).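 Also: cells exposed to compound for 16 h before reading.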 In outline:
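HCT-116 cells (4000/well) rested 5 h at 37C, then got DMSO compounds by pin tool (217-fold dilution) for 16 h at 37C, 5% CO2. After the bla read, CellTiter-Glo was added and luminescence read at 30 min, room temperature.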

For assay [4], the target named is Cellular tumor antigen p53 (Homo sapiens) (UniProt P04637). In words: TOX21_p53_BLA_p3_ratio: Tox21 HCT-116 p53 Agonism Beta-lactamase Assay, Ratio, Phase 3 (AID 2283596). An outline of the steps:
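Cells were seeded at 4000/well, rested 5 h at 37C, then dosed with DMSO compound solutions (217-fold dilution) for 16 h. CCF4-AM substrate was loaded for 2 h at room temperature, and the 460/530 nm emission ratio was fitted for gain of signal versus DMSO.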

The nature of assay [5]: TOX21_p53_BLA_p4_viability: Viability Assessment in the Tox21 HCT-116 p53 Agonism Beta-lactamase Assay, Phase 4 (AID 2283597).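 Also: hits lower the luminescence signal meaning cytotoxicity.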 In outline:
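Cytotoxicity was inferred from loss of CellTiter-Glo luminescence. HCT116 cells had been dosed with compounds after 5 h plating, incubated 16 h at 37C and 5% CO2, and exposed to the CCF4-AM substrate for 2 h.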

In assay [6] the target is Cellular tumor antigen p53 (Homo sapiens) (UniProt P04637). The assay can be described thus: TOX21_p53_BLA_p5_ratio: Tox21 HCT-116 p53 Agonism Beta-lactamase Assay, Ratio, Phase 5 (AID 2283599). In outline: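 HCT-116 cells carrying a p53-inducible beta-lactamase reporter were seeded at 4000 cells/well and dosed after 5 h with compound in DMSO (217-fold dilution). After 16 h at 37C, CCF4-AM substrate was added for 2 h, and the 460/530 nm emission ratio was scored as gain-of-signal versus DMSO.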

The nature of assay [7]: TOX21_p53_BLA_p5_viability: Viability Assessment in the Tox21 HCT-116 p53 Agonism Beta-lactamase Assay, Phase 5 (AID 2283600). An outline of the steps:
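Luciferase-coupled ATP quantitation of cells treated for 16 h (37C, 5% CO2) with test chemicals delivered in DMSO via a 217-fold dilution; 4000 cells/well; reagent incubated 30 min at room temperature before luminescence reading.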

In assay [8] the target is Cellular tumor antigen p53 (Homo sapiens) (UniProt P04637). In words: TOX21_p53_BLA_p4_ratio: Tox21 HCT-116 p53 Agonism Beta-lactamase Assay, Ratio, Phase 4 (AID 2283601). In outline: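 HCT116 cells carrying an inducible beta-lactamase reporter were plated at 4000 cells/well, rested 5 h, then exposed to compounds in DMSO (217-fold dilution) for 16 h at 37C. CCF4-AM substrate was loaded 2 h at room temperature; 460/530 nm emission ratio scored gain-of-signal versus DMSO.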

Where “and” joins values, the source holds several entries; their conditions need not be identical. Identical values can stand only once. Inconclusive results are not listed. The source holds several records for some structures; these can differ, active in one and inactive in another. Calls of active or inactive are those of the source. The calls were made as follows: active = hit-call score of the fitted dose curve at least 0.9, where 1 is the maximum; inconclusive = response in the unintended direction; inactive = score below 0.9.

With `Cc1cccc2cccnc12`, the call in assay [1], in assay [2], in assay [3], in assay [4] and in assay [5] was inactive.

Regarding `CC1=CC[C@H](CC=O)C1(C)C`, the compound was called inactive in assay [1], in assay [2], in assay [3], in assay [4], in assay [5] and in assay [6].

Regarding `CC(C)[C@H](N)C(=O)OCCOCn1cnc2c(=O)[nH]c(N)nc21`, the outcome in assay [1], in assay [2], in assay [3], in assay [4] and in assay [5] was inactive.

In the case of `CCC[C@@H]1C[C@@H](C(=O)N[C@@H]([C@H]2O[C@H](SC)[C@H](O)[C@@H](O)[C@H]2O)[C@@H](C)O)N(C)C1`, the compound was called inactive in assay [1], in assay [2], in assay [3] and in assay [4].

For the compound `O=[N+]([O-])c1cccc(C(F)(F)F)c1`, the result in assay [1], in assay [2], in assay [3] and in assay [4] was inactive.

Take `CCCCCCCCCC(=O)NO`: the compound was called inactive in assay [1], in assay [2], in assay [3], in assay [4], in assay [5] and in assay [6]. Moreover, the compound was called inactive in assay [7] and in assay [8]. Moreover, the values for the AC50 in assay [2] and in assay [8] were 23.1 µM (active) and 24.3 µM (active), respectively.

In the case of `CO[C@H]1C[C@@H]2CC[C@@H](C)[C@@](O)(O2)C(=O)C(=O)N2CCCC[C@H]2C(=O)O[C@H]([C@H](C)C[C@@H]2CC[C@@H](O)[C@H](OC)C2)CC(=O)[C@H](C)/C=C(\C)[C@@H](O)[C@@H](OC)C(=O)[C@H](C)C[C@H](C)\C=C/C=C/C=C/1C`, the AC50 – broadly, the concentration giving half of the maximal activity seen – in assay [1] was 18.1 µM (active) and 20.6 µM (active); in assay [2], 29.7 µM (active); in assay [3], 33.3 µM (active) and 22.4 µM (active); in assay [4], 41 µM (active) and 40.8 µM (active); in assay [5] it was 17.5 µM (active) and 17.7 µM (active); in assay [6] it was 35.1 µM (active) and 34.8 µM (active). Further, the AC50 in assay [7] was 23.7 µM (active) and 23.9 µM (active); in assay [8], 21.7 µM (active) and 20.8 µM (active). For the same compound, in assay [2], the result was inactive.

Take `CCc1nn(CCCN2CCN(c3cccc(Cl)c3)CC2)c(=O)n1CCOc1ccccc1`: the compound was classed as inactive in assay [1], in assay [2], in assay [3], in assay [4] and in assay [6]. Moreover, the AC50 was 18.9 µM (active) in assay [3]; 23 µM (active) and 14.9 µM (active) in assay [5].

Turning to `COC(=O)[C@H]1[C@H]2C[C@@H]3c4[nH]c5ccccc5c4CCN3C[C@H]2C[C@@H](OC(=O)c2cc(OC)c(OC)c(OC)c2)[C@@H]1OC`, the outcome in assay [1], in assay [2], in assay [3], in assay [4], in assay [5] and in assay [6] was inactive. For the same compound, the result in assay [7] and in assay [8] was inactive. The AC50 was 6.8 µM (active) in assay [5] and 15.7 µM (active) in assay [8].

As for `Oc1cccc(-c2c3nc(c(-c4cccc(O)c4)c4ccc([nH]4)c(-c4cccc(O)c4)c4nc(c(-c5cccc(O)c5)c5ccc2[nH]5)CC4)C=C3)c1`, the AC50 is 20.2 µM (active) and 17.5 µM (active) in assay [1]; 26.1 µM (active) and 33.8 µM (active) in assay [2]; 35.7 µM (active) in assay [3]; 37.4 µM (active) in assay [4]; 17 µM (active) and 33.2 µM (active) in assay [5]; 37.1 µM (active) and 38.3 µM (active) in assay [6]. In addition, the concentration at half-maximal activity (AC50) in assay [7] was 42.9 µM (active); in assay [8] it was 24.5 µM (active) and 36.4 µM (active). In addition, the compound was called inactive in assay [3], in assay [4] and in assay [7].

Turning to `CCOC(=O)c1c(C)n(C)c2ccc(O)cc12`, the call in assay [1], in assay [2], in assay [3], in assay [4], in assay [5] and in assay [6] was inactive.

Consider `CSc1ccc2c(c1)N(CCC1CCCCN1C)c1ccccc1S2` (centres undefined), for which the AC50 was 37 µM (active) and 75.4 µM (active) in assay [1]; 43.6 µM (active) and 79 µM (active) in assay [2]; 73 µM (active) in assay [3]; 35.8 µM (active) and 59.3 µM (active) in assay [5]; 43.3 µM (active) and 86 µM (active) in assay [6]; 43.8 µM (active) and 85.2 µM (active) in assay [7]. Also, the AC50 in assay [8] is 43.4 µM (active) and 82.3 µM (active). Also, the compound was called inactive in assay [3] and in assay [4].

In the case of `C=CCn1c(=O)n(CC=C)c(=O)n(CC=C)c1=O`, the call in assay [1], in assay [2], in assay [3], in assay [4], in assay [5] and in assay [6] was inactive.

For `CCCCCOC(=O)CCCC`, the compound was classed as inactive in assay [1], in assay [2] and in assay [3].

In the case of `OCc1cc(C(O)CNCCCCCCOCCCCc2ccccc2)ccc1O` (centres undefined), the compound was classed as inactive in assay [1], in assay [2], in assay [3], in assay [4], in assay [5] and in assay [6]. Further, the compound was called inactive in assay [7] and in assay [8]. For the same compound, the AC50 in assay [5] was 28.2 µM (active).
